In PubChem BioAssay AID1233 (SRMLSC, 2008):
Measured potencies and affinities stand elsewhere. Calls of active or inactive are those of the source.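 How the source made its calls: active means a dose-response curve fit returns a half-maximal inhibitory concentration, extrapolated values included; inactive means the fit returns no such concentration.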

target: HMG-CoA reductase [Enterococcus faecalis] (UniProt Q9FD70); experiment: inhibitors of E. faecalis class II HMGR, confirmation, biochemical, Enterococcus faecalis (AID 1233);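 further: 0% = full reaction carrier wells and 100% = background wells lacking mevalonate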; settings: purified E. faecalis HMGR, NADPH absorbance 340 nm kinetics; series mostly up to 100 µM; inhibition: at the top concentration

inhibition, inactive:
Cc1[nH][nH]c(=O)c1C(c1c(C)[nH][nH]c1=O)c1cn(Cc2ccc(F)cc2)c2ccccc12 8.42%
COc1ccc(Cl)cc1NC(=O)CN(c1ccccc1)S(=O)(=O)N(C)C -8.3%
O=C(COCc1nc2ccccc2c(=O)[nH]1)NCC1CCCCC1 -3.54%
NC(=S)NNC(=O)c1cccc(Br)c1 -10.2%
COc1ccc(/C=C/C(=O)NCCNC(=O)c2ccccc2)cc1OC 0.2%
Cc1cccc(Nc2nnc(SCC(=O)Nc3ncc(C(F)(F)F)cc3Cl)s2)c1C -4.11%
CCOC(=O)/C(C#N)=C1/C(=O)N(Cc2ccccc2)c2ccccc21 -7.29%
CCN1C(=O)/C(=C/c2cn(C)nc2C)SC1=S -13.8%
CC(C)(C)C(=O)N1CCC[C@H]1C(O)(c1ccccc1)c1ccccc1 -3.19%
Cc1cccc(NC(=O)CSc2ccc(-c3ccc4c(c3)OCO4)nn2)c1C -26.3%
Cc1cc(C)n(C2CC(=O)N(c3ccccc3)C2=O)n1 (stereo unspecified) -1.73%
COc1ccc(C(=O)C(C)OC(=O)c2cccc(S(=O)(=O)Nc3cc(Cl)c(OC)cc3OC)c2)cc1 (stereo unspecified) -1.47%
FC(F)(F)c1cnc(Oc2ccc(-c3nnco3)cc2)c(Cl)c1 -1.62%
COc1ccc(N2CCN(C(=O)C3CCC(Cn4c(=S)[nH]c5ccccc5c4=O)CC3)CC2)cc1 (stereo unspecified) -4.08%
CN(C)S(=O)(=O)c1cccc(C(=O)Nc2ccc(S(=O)(=O)N3CCCC3)cc2)c1 -6.6%
CC(C)(C)C1(O)CC(C(F)(F)F)=NN1C(=O)CCCc1ccccc1 (stereo unspecified) 0.09%
CN(C)S(=O)(=O)c1cccc(NC(=O)Cn2cc(C(F)(F)F)cc(Cl)c2=O)c1 -11.3%
N#Cc1c(/N=C/c2ccco2)sc2c1CCCCC2 -3.07%
Cc1c(NS(=O)(=O)c2ccc3c(c2)Cc2ccccc2-3)c(=O)n(-c2ccccc2)n1C -2.26%
CC(=O)Nc1ccc(Cc2nc3ccccc3[nH]2)cc1 -3.93%
COC(=O)c1ccc(C(NC(=O)OCc2ccccc2)/C(C)=C/[C@@H](C)C(=O)NCc2ccc(-c3ccccc3)cc2)cc1 (stereo partly specified) -5.32%
